Bim-Mcl-1 – inhibitors of Bim peptide binding to Mcl-1, primary screen, biochemical, bead-based flow cytometry, multiplex. AID 1009, 2008. inhibition, % at 10 µM. 0.1% of 190,000 active. Induced myeloid leukemia cell differentiation protein Mcl-1 (Homo sapiens), Q07820. Bim peptide-Mcl-1 binding; in the data active = inhibition above about 40%
MCL1 BIM primary – inhibitors of MCL1 binding to BIM-BH3, primary screen, biochemical, fluorescence polarization. Induced myeloid leukemia cell differentiation protein Mcl-1 (Homo sapiens), Q07820. GST-MCL1 / FITC-Bim-BH3 fluorescence polarization. inhibition, % at 10.9 µM. 0.68% of 320,000 active. AID 2057, 2009;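 active = inhibition above the mean inhibition of all tested compounds plus 3 SD, set per campaign, cut at about 40% in these data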;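 note: higher means more loss of mP so more displacement of Bim peptide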
Mcl1 Noxa PPI – Mcl-1/Noxa binding inhibitors, primary screen, biochemical, TR-FRET, 1536-well; Induced myeloid leukemia cell differentiation protein Mcl-1 (Homo sapiens), Q07820; inhibition, % at 21.7 µM; 1.5% of 220,000 active; TR-FRET Mcl-1/Noxa peptide binding, 2 h;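 active = compounds that cut the protein-peptide binding signal by more than 50% relative to plate controls in a single-dose test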;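 note: His-tagged Mcl-1 with rhodamine Noxa BH3 peptide and terbium anti-His antibody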
Mcl1-Bid inh – Mcl-1/Bid binding inhibitors, primary screen, biochemical, TR-FRET, 1536-well; Induced myeloid leukemia cell differentiation protein Mcl-1 (Homo sapiens), Q07820; TR-FRET Mcl-1/Bid-Dy647 peptide binding; inhibition, % at 21.7 µM; 0.97% of 220,000 active;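 active = compounds that cut the binding signal by more than half at the single screening dose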;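 note: His-tagged Mcl-1 with europium anti-His antibody binding Bid BH3 peptide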
14-3-3 Bad inh – inhibitors of 14-3-3 zeta/Bad binding, primary screen, biochemical, TR-FRET, bovine 14-3-3 zeta; 14-3-3 protein zeta/delta (Bos taurus), P63103; TR-FRET 14-3-3zeta/Dy647-pBad peptide displacement, 1 h; inhibition, % at 21.7 µM; 0.71% of 220,000 active; AID 781, 2007;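 active = inhibition above about 70%, limit read from the data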
Target sequence (P63103 whole entry, looked up): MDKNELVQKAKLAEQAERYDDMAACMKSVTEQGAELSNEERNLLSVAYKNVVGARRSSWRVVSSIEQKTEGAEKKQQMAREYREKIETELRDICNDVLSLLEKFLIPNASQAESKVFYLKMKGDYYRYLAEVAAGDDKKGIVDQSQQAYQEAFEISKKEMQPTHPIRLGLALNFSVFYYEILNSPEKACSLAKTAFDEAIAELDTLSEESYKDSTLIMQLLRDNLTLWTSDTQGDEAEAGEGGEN
Of the large screens only hits and unclear results are named; the others gave an inactive call. Shown are actives, neighbours in structure and some others; about 2.5% of the full set was active somewhere.

COc1cc2c(-c3ccc(O)cc3)nc3c(c(C)nn3-c3ccccc3)c2cc1OC	Mcl1 Noxa PPI 80, Mcl1-Bid inh 61
OCCNc1nc(Nc2ccccc2)nc2ccccc12	none
Cc1nccn1CC(O)COC1CCCCC1 (stereo not given)	Mcl1-Bid inh 62
O=C(c1cccs1)N1CCN(Cc2ccccc2)CC1	none
COc1ccc(CCN(C)CC(=O)Nc2c(C)cc(C)cc2C)cc1OC	none (no result: Bim-Mcl-1, Mcl1 Noxa PPI, Mcl1-Bid inh, 14-3-3 Bad inh)
Nc1c2c(nc3ccc(Br)cc13)N(C1CCCCC1)CC2	Mcl1 Noxa PPI 68.0
COc1cc2c(C)nc3c(c(C)nn3-c3ccccc3)c2cc1OC	none
O=C(Nc1nc2ccccc2s1)c1cccc(S(=O)(=O)N2CCc3ccccc32)c1	none (no result: Bim-Mcl-1)
O=C(Cn1c(-c2ccccc2)noc1=O)N1CCC(Cc2ccccc2)CC1	Bim-Mcl-1 40
C=CCNCCCOc1ccc(Cl)cc1Br	Mcl1-Bid inh 76.5
CC(C)OC(=O)CSc1nnnn1-c1ccc2c(c1)OCCO2	none
COc1ccc(-c2csc(Nc3ccc(S(=O)(=O)Nc4cc(C)on4)cc3)n2)cc1C	Mcl1 Noxa PPI 51
COC(=O)/C(=N/Nc1ccc(C)cc1)N1CCCc2ccccc21	none
COc1ccc(N2C(=O)C(CN3CCCCC3)C2c2ccccc2)cc1 (stereo not given)	14-3-3 Bad inh 88.9
CC(=O)C1=C(C)NC(SCC(=O)c2ccc(F)cc2)=C(C#N)C1CC(C)C (stereo not given)	Mcl1 Noxa PPI 52
CCN(CC)C(=O)C1CCCN(Cc2nc(-c3cnccn3)no2)C1 (stereo not given)	none
O=C(c1ccco1)N(CCC(c1ccccc1)c1ccco1)Cc1ccco1 (stereo not given)	Mcl1 Noxa PPI 62
Cc1cc2nc(/C=C/c3nc4cc(C)c(C)cc4[nH]3)[nH]c2cc1C	Mcl1 Noxa PPI 79.3 (no result: Bim-Mcl-1)
CC(C)(C)n1nnnc1C(c1cccnc1)N1CCN(c2cccc(C(F)(F)F)c2)CC1 (stereo not given)	Mcl1-Bid inh 58.0
COc1ccc(C(=O)Nc2ccc(S(=O)(=O)Nc3cc(C)nc(C)n3)cc2)c(OC)c1	Mcl1 Noxa PPI 63
Cc1c(NC(=O)c2ccc(F)cc2)c(=O)n(-c2ccccc2)n1C	none
CS(=O)(=O)Nc1ccc(-c2cn3cccnc3n2)cc1	none (no result: Bim-Mcl-1, Mcl1 Noxa PPI, Mcl1-Bid inh, 14-3-3 Bad inh)
O=C(Cn1c(=O)n(-c2ccccc2)c(=O)c2sccc21)N1CCCC1	Mcl1 Noxa PPI 105
C/C(=N\Nc1ccc(F)cc1F)c1ccc(N2CCOCC2)cc1	none
O=C(COC(=O)c1ccc2c(c1)C(=O)N(Cc1ccncc1)C2=O)Nc1ccccc1[N+](=O)[O-]	Mcl1 Noxa PPI 83
O=C(O)CC12CC3CC(C1)CC(n1ncc(NCc4ccccc4Cl)c(Cl)c1=O)(C3)C2	Mcl1-Bid inh 57 (no result: Bim-Mcl-1)
CCOc1cc(C=O)ccc1OCC(N)=O	none
Cc1ccc(NC(=O)CCn2cccc2)cc1C	Mcl1-Bid inh 60
O=C(N/N=C/c1ccc(Br)s1)c1ccccc1[N+](=O)[O-]	none
Cc1[nH]n(-c2ccccc2)c(=O)c1N=Nc1ccc2c(c1)OCO2	none
COC(=O)CNc1c(-c2ccccn2)nc2ccc(Br)cn12	MCL1 BIM primary 55
CCOc1cc(C2c3c(oc4ccccc4c3=O)C(=O)N2c2nccs2)ccc1O (stereo not given)	Mcl1-Bid inh 56 (no result: Bim-Mcl-1)
CCc1c(C(=O)NNC(=S)Nc2ccc(S(=O)(=O)Nc3ncccn3)cc2)csc1C	none (no result: Bim-Mcl-1, Mcl1 Noxa PPI, Mcl1-Bid inh, 14-3-3 Bad inh)
Cc1ccccc1-n1c(SCC(=O)N/N=C/C=C/c2ccccc2[N+](=O)[O-])nc2ccccc2c1=O	Mcl1 Noxa PPI 63
Cc1cc2nc(CO)[nH]c2cc1C	none (no result: Bim-Mcl-1)
CN(C)C(=O)c1ccc(=O)n(Cc2ccc(Cl)cc2Cl)c1	none (no result: Bim-Mcl-1, Mcl1 Noxa PPI, Mcl1-Bid inh, 14-3-3 Bad inh)
CSC(=NCc1cccnc1)NS(=O)(=O)c1cccs1	Mcl1-Bid inh 71
